Our source for the growth inhibition values is PubChem BioAssay (NCI).

This is part of a sample that, as a whole, favours compounds with a hit. Of some 79,000 tested, about 15% had one in any assay. Activity calls are given as the source filed them. Cut-off read from the data, not from the text of the source: active = growth inhibition above about 70%; inactive = the rest.

This experiment is described as follows: NCI Yeast Anticancer Drug Screen. Data for the rad18 strain (AID 177). The following applies: S. cerevisiae rad18 mutant growth inhibition; at 100.0 µM; active compounds read high. Put shortly:
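Yeast carrying a defined DNA damage repair alteration were exposed to compounds. Growth inhibition was expressed relative to vehicle-treated controls.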
Regarding `COc1ccc2nc(N/N=C/c3sccc3C)cc(C)c2c1`, the growth inhibition was 96% (active).
Take `O=C(O)/C=C\C(=O)NNc1ccc(Br)cc1`: the growth inhibition is 98% (active).
On to `S=c1[nH]nc(Cc2ccccc2)c(=S)[nH]1`, for which the growth inhibition was 97% (active).
The value for `COc1ccc2nc3cccc([N+](=O)[O-])c3c(NCCCO)c2c1` was 97% (active); that for `CCN(CC)CCSc1c2ccccc2nc2cc(NCC(=O)Nc3ccccc3-c3ccccc3NC(=O)CNc3ccc4c(SCCN(CC)CC)c5ccccc5nc4c3)ccc12` was 97% (active); that for `Cc1ccc(N(C=O)c2c([N+](=O)[O-])cc([N+](=O)[O-])c3c2=[N+]([O-])CN=3)cc1` was 98% (active).
The value for `COc1ccc(C(=O)OCCc2ccccc2)cc1` was 8% (inactive).
The value for `COc1ccc(C(=O)NCCN(C)C)c2nc3ccccc3cc12` was 66% (inactive); that for `NCC(O)CSCc1ccc(Cl)cc1` (configuration not stated) was 11% (inactive).
Take `CN(C)/N=N/c1nc[nH]c1C(N)=O`: the growth inhibition is 98% (active).
For `O=c1[nH]c(=O)n(CCCO)cc1F` the value was 42% (inactive).
The value for `COc1ccc(/C(=N/O)c2ccccc2C2=Nc3ccccc3C(NCc3ccccc3)O2)cc1C` (configuration not stated) was 94% (active).
The value for `CCCC(=O)OC(OC(=O)CCC)c1ccc([N+](=O)[O-])o1` was 94% (active).
For `O=C(/C(=C/c1ccccc1)CBr)c1ccccc1`, the growth inhibition is 99% (active).
On to `O=C(Cc1ccccc1F)NC1=C(Cl)C(=O)c2ccccc2C1=O`, for which the growth inhibition is 40% (inactive).
The value for `Cc1cccc(N2CCN(C(=O)/C(=C/c3ccccc3)NC(=O)c3ccccc3)CC2)c1` was 70% (active); that for `c1cc(Nc2ccc3c(c2)OCO3)c2cc(C3CCCCC3)ccc2n1` was 85% (active); that for `Cc1ccc2nc(N/N=C/c3ccc(C)s3)cc(C)c2c1` was 93% (active).
For `COc1cc(NCCCCCNC(C)C)c2ncccc2c1Cl` the value was 13% (inactive); for `COc1ccc2cc(CN3CCC(C4CCN(Cc5ccc6cc(OC)ccc6c5)CC4)CC3)ccc2c1`, 98% (active).
Regarding `CC(=O)O/N=C/c1c2ccccc2cc2ccccc12`, the growth inhibition is 83% (active).
The value for `CC[C@@]1(OC(=O)CN(C)C)C(=O)OCc2c1cc1n(c2=O)Cc2cc3ccccc3nc2-1` was 96% (active).
The value for `CC1(C)CC(=O)C(C(CC(c2ccccc2)c2cc3c(cc2O)OCO3)C2=C(O)CC(C)(C)CC2=O)=C(O)C1` (configuration not stated) was 82% (active).
The value for `CCCCCCC(CCl)c1sc(-c2csc(CCNC(=O)OC(C)(C)C)n2)nc1C(=O)OC` (configuration not stated) was 96% (active); that for `CCOC(=O)C1=C(C)NC(C)=C(C(=O)OCC)C1c1cccc([N+](=O)[O-])c1` was 83% (active); that for `Cc1ccc2c(/C=C/c3ccc(N(C)C)cc3)ccnc2c1C` was 65% (inactive).
As to `O=C1C(Br)=CC(Br)(Br)C=C1Br`, the growth inhibition was 98% (active).
